Here are results for 35 molecules from the supplement of paper PMC13380429.

This test concerns Vero E6 infected with SARS-CoV-2. The test can be described thus: morphology score (similarity to uninfected cells); higher = more like uninfected cells. The conditions noted are these: 24 h.
Consider `O=C(O)c1ccccc1S` [o-mercapto-benzoic-acid] (10 µM), for which the morphology score is 0.201.
The same measure for `CN1CCC[C@@H]1CCO[C@](C)(c1ccccc1)c1ccc(Cl)cc1` [clemastine] (10 µM): 0.677; for `COc1ccc(CCN(C)CCc2ccc(OC)c(OC)c2)cc1OC` (10 µM): 0.0297.
The value for `Cc1noc(C)c1-c1cc(O)cc([C@@H](O)c2ccccc2)c1` (10 µM) was 0.154; that for `COc1cc(/C=C2\CCC/C(=C\c3ccc(O)c(OC)c3)C2=O)ccc1O` [cyclovalone] (10 µM) was 0.0684.
The same measure for `CCN(CC)CCCC(C)Nc1ccnc2cc(Cl)ccc12` (stereo not given) [chloroquine] (10 µM): 0.554.
The molecule `COC(=O)CC[C@@H]1N=C(c2ccccn2)c2cc(Br)ccc2-n2c(C)cnc21` [remimazolam] (10 µM) registered a morphology score of 0.132.
The value for `O=C(Nc1cc(C(F)(F)F)cc(C(F)(F)F)c1)Nc1c(Br)cc(Br)cc1-c1nnn[nH]1` (10 µM) was 0.192; that for `OCCCNc1cc(-c2ccnc(Nc3cccc(Cl)c3)n2)ccn1` (10 µM) was -0.158; that for `N#CC(Cc1ccc(O)cc1)c1ccc(O)cc1` (stereo not given) [diarylpropionitrile] (10 µM) was 0.138.
The same measure for `O=C(O)CNC(=O)c1ccccc1I` [2-iodohippuric-acid] (10 µM): -0.111; for `Cc1csc2c(N[C@@H](C)CN3CCN(S(=O)(=O)c4ccc(Cl)c(Cl)c4)CC3)ncnc12` [LPA2-antagonist-1] (10 µM): 0.142; for `NCCCCCC(=O)O` [aminocaproic-acid] (10 µM): 0.136.
The same measure for `O=C1C=CC(=O)C2=C1C1c3ccccc3C2c2ccccc21` (10 µM): 0.00761.
Molecule `CCc1cc2c(cc1CC)CC(NC[C@H](O)c1ccc(O)c3[nH]c(=O)ccc13)C2` [indacaterol] (10 µM) came in with a morphology score of 0.0532.
The same measure for `NCCc1c[nH]c2ccc(O)cc12` [serotonin] (10 µM): 0.0634; for `Cc1c(Cc2ccc3ccccc3n2)c2cc(F)ccc2n1CC(=O)O` (10 µM): 0.0108; for `CC(C)(C)c1ccc(-c2nc3c(N4CCN(Cc5ccc6nccnc6c5)CC4)cccc3[nH]2)cc1` (0.833333 µM): 0.0532.
The same measure for `CN(C)CC[C@@]1(c2ccc(Cl)cc2)Cc2ccccc2C(=O)O1` (racemic) (10 µM): -0.1; for `Nc1ncnc2c1nc(Br)n2[C@@H]1O[C@@H]2COP(=O)(O)O[C@H]2[C@H]1O` [8-bromo-cAMP] (10 µM): 0.422; for `Cc1cc(N2CCN([C@@H]3CN[C@H](C(=O)N4CCSC4)C3)CC2)n(-c2ccccc2)n1` [teneligliptin] (10 µM): 0.062.
The value for `N[C@@H](CCNCc1ccc(Cl)cc1)C(=O)N1CCCCC1` (10 µM) was -0.159; that for `COC(=O)C1=CO[C@@H](O)[C@@H]2C(CO)=CC[C@H]12` [genipin] (10 µM) was 0.291; that for `CCCCS(=O)(=O)N[C@@H](Cc1ccc(OCCCCC2CCNCC2)cc1)C(=O)O` [tirofiban] (10 µM) was 0.0487.
Take `CCN(CC)CCOC(=O)c1ccc(N)cc1` [procaine] (10 µM): the morphology score is -0.107.
The same measure for `CCc1cc2c(s1)-n1c(C)nnc1CN=C2c1ccccc1Cl` [etizolam] (10 µM): -0.0349; for `COc1nccc(-c2c(-c3ccc(F)cc3)ncn2C2CCNCC2)n1` (10 µM): -0.0202; for `N[C@@H](Cc1ccc(O)cc1)C(=O)NCC(=O)NCC(=O)O` (10 µM): -0.0946.
The same measure for `Nc1ncnc2c1ncn2[C@@H]1O[C@H](CO)C[C@H]1O` [cordycepin] (10 µM): -0.1.
The same measure for `CN(C)CC/C=C1\c2ccccc2CSc2ccccc21` [dosulepin] (10 µM): 0.188.
Take `O=c1[nH]cnc2c1cnn2[C@@H]1O[C@H](CO)[C@@H](O)[C@H]1O` [allopurinol-riboside] (10 µM): the morphology score stood at 0.0253.
The same measure for `CC(C)(F)C[C@H](N[C@@H](c1ccc(-c2ccc(S(C)(=O)=O)cc2)cc1)C(F)(F)F)C(=O)NC1(C#N)CC1` [odanacatib] (10 µM): 0.161.
The value for `CS(=O)(=O)CCNCc1ccc(-c2ccc3ncnc(Nc4ccc(OCc5cccc(F)c5)c(Cl)c4)c3c2)o1` [lapatinib] (10 µM) was -0.279.
The same measure for `COC(=O)N1CC[C@@H]2[C@H]1CCC[C@@]2(O)C#Cc1cccc(C)c1` [mavoglurant] (10 µM): -0.125.
`C[C@@H](O)[C@H](N)C(=O)N1CCC[C@H]1C(=O)N1CCC[C@H]1C(=O)N[C@H](C(N)=O)[C@@H](C)O` [rapastinel] (10 µM) showed a morphology score of -0.00969.
